Assay outcomes: PubChem BioAssay, National Center for Advancing Translational Sciences (NCATS)
Shown is part of a subset that was picked to be rich in hits.
Giardia FBPA inh: inhibitors of Giardia lamblia fructose-1,6-bisphosphate aldolase; A8B2U2; Potency, µM (titrated, usually from 59.6 µM), for inactives: top-dose activity, negative = inhibition, usual class: inhibitors; AID 2451; hit rate 0.71% among 290,000; purified Giardia FBPA; further: potency means the concentration at half of the fitted maximal effect; on the % scale 0 is the no-effect control and ±100 the full control effect; nearly all actives have a fitted effect of over 55% in size
Target sequence (A8B2U2 whole entry, looked up): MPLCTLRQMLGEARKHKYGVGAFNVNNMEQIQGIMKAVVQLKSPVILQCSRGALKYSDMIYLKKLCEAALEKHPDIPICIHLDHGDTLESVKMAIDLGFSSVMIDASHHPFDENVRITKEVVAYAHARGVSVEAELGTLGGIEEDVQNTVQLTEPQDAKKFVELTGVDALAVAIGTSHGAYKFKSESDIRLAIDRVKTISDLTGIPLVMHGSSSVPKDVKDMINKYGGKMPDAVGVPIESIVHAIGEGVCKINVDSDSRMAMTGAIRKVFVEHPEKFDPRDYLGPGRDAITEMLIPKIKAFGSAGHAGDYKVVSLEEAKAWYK
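Giardia FBPA (40 nM reagent) was preincubated 10 min at RT with compound (up to 57.5 uM final), then substrate plus GAPDH/TPI/NAD/arsenate coupling system with diaphorase/resazurin was added; resorufin fluorescence (525/598 nm) was read after 20 min.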
Shiga toxin inh: inhibitors of Shiga toxin in Vero cells | Vero cells, Shiga toxin protein synthesis inhibition reporter | inhibition, % at 38.7 µM | hit rate 9.2% among 290,000; in the data active means inhibition mostly above about 28%, no sharp cut-off; inactive means mostly below about 43%; further: 0% is about no effect
Sm TGR block: blocks Schistosoma mansoni thioredoxin glutathione reductase; Q962Y6; purified TGR, DTNB reduction, TNB absorbance 405 nm; Potency, µM (series often up to 114 µM), for the others: top-dose activity change, negative = inhibition, actives largely listed as inhibitors; hit rate 3% among 360,000; AID 485364; further: potency means the concentration at half of the fitted maximal effect; on the % scale 0 is the no-effect control and ±100 the full control effect; nearly all actives have a fitted effect of over 60% in size
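Kinetic colorimetric format: TGR-catalysed, NADPH-driven DTNB reduction monitored via TNB absorbance. Enzyme dispensed at 20 nM; compound exposure 15 min at room temperature before reaction start.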
LmPK inhibitor: inhibitors of Leishmania mexicana pyruvate kinase; Potency, µM (series often up to 57.5 µM), inactives show at the top dose activity change, negative = inhibition, actives largely listed as inhibitors; hit rate 0.37% among 290,000; Q27686; AID 1721; purified LmPK, Kinase-Glo ATP luminescence, 1 h; further: potency means the concentration at half of the fitted maximal effect; on the % scale 0 is the no-effect control and ±100 the full control effect
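Purified LmPK (0.1 nM) converted ADP (0.1 mM) to ATP with PEP (0.5 mM) in imidazole buffer pH 7.2 with KCl and MgCl2, 1 h at room temperature. ATP was read by Kinase-Glo luminescence; data normalized to uninhibited and no-enzyme controls.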
Cycloheximide cs: affects cycloheximide protein synthesis inhibition readout, counter-screen; cell reporter, cycloheximide protein synthesis inhibition counterscreen; max response, %; hit rate 12% among 300,000; AID 2314; in the data active means max response mostly above about 13%, no sharp cut-off; inactive means mostly below about 14%; further: read at 38.3 µM for the half of the compounds with a filed dose; 0% is about no effect
Tb PYK inh: T. brucei pyruvate kinase inhibition; hit rate 0.12% among 410,000; Q57TT1; Potency, µM (top dose mostly 76.8 µM), for inactives: at the highest dose activity, negative = inhibition, usual class: inhibitors; TbPYK enzyme, Kinase-Glo Plus ATP luminescence, 45 min; further: potency means the concentration at half of the fitted maximal effect; on the % scale 0 is the no-effect control and ±100 the full control effect; nearly all actives have a fitted effect of over 50% in size
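Quantitative HTS: titrated library compounds versus trypanosomal pyruvate kinase in TEA buffer (pH 7.2) containing KCl, MgCl2, BSA and Tween-20. Reactions were initiated with ADP, 130 uM final. Kinase-Glo Plus luminescence was read after 45 min at RT.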
Starred values were filed as active, the others as inactive; ? = inconclusive; / = no result shown; [ ] = dose if it differs, or a comment. Unless noted, the call rests on the fitted dose curve; in most records, active means well fitted curve in the direction sought with a large enough effect; inconclusive means small, poorly fitted or top-dose-only effect, or another doubt; inactive means no such curve, though single readings can be large; an effect the other way counts as inactive or inconclusive.

SMILES	Giardia FBPA inh	Shiga toxin inh	Sm TGR block	LmPK inhibitor	Cycloheximide cs	Tb PYK inh
Cc1cc(C(=O)CSc2n[nH]c(N)n2)c(C)n1-c1ccccc1	6.3%	49.8*	-20.0%	1.2%	36.5*	-7.4%
O=C(NCCN1CCOCC1)c1cc(-c2ccc(Cl)cc2Cl)on1	-5.2%	50.2*	-22.0%	-0.9%	20.2*	1.4%
O=C(Nc1ccccc1F)c1ccc(CN2CCc3ccccc3C2)cc1	-9.4%	27.0	1.0%	0.4%	19.6*	-3.6%
O=C(NC(=S)Nc1cc([N+](=O)[O-])ccc1O)C1CC1	/	21.5	-17.2%	-4.9%	17.8	0.4%
CC(C)(CO)Nc1nc(Cl)nc(NC2CCCCC2)n1	2.9%	27.3	15.6%	-0.1%	20.3*	1.0%
Nc1nncn1C(=O)CCCOc1ccccc1	2.0%	-14.2	19.9%	-0.7%	-2.6	3.1%
CCc1cc2c(=O)n(-c3ccccc3)c(SCC(N)=O)nc2s1	-6.8%	-7.7	-29.6%	-1.8%	13.7	1.4%
O=C(CCl)N(c1ccccc1)C1CCS(=O)(=O)C1 (configuration not stated)	-1.5%	-15.8	22.4µM*	4.1%	-1.9	2.5%
N#CC(C#N)=C1c2cc(S(N)(=O)=O)ccc2-c2ccc(S(N)(=O)=O)cc21	?	10.9	4.47µM*	2.8%	6.7	-6.5%
O=C(Nc1nc2ccsc2c(=O)s1)c1ccc(F)cc1	14.3%	80.8*	4.2%	-13.1%	45.3*	-11.8%
Cc1cc(C(=O)Cn2nc(C(=O)O)c3ccccc3c2=O)c(C)n1CC(F)(F)F	3.3%	188.8*	-2.4%	0.6%	36.3*	-0.5%
Cc1ccc(NC(=O)NCc2c(C)nn(C)c2C)cc1Cl	-0.1%	74.8*	10.0%	3.0%	26.2*	4.0%
Cc1ccc(-c2csc(NC(=O)c3cccc(S(=O)(=O)N4CCN(C)CC4)c3)n2)cc1	-9.6%	-3.2	0.9%	-0.8%	-1.7	-0.3%
O=C(c1ccc(F)cc1F)N1CCCC(c2nc(-c3cccs3)no2)C1 (configuration not stated)	6.1%	29.2	-11.8%	0.1%	3.4	4.2%
O=C(CSc1nc2ccccc2nc1N1CCOCC1)Nc1ccccc1F	7.5%	24.1*	-16.6%	-2.3%	20.0*	1.3%
Cc1nc2cc(Nc3nnc(-c4ccccc4)c4ccccc34)ccc2n1C	-0.5%	44.8	-26.9%	0.8%	45.1*	10.1%
O=C(O)c1cccc(Nc2c3ccccc3nc3ccccc23)c1	?	87.4*	4.0%	-6.9%	107.1*	-1.8%
COc1ccc(OCCCC(=O)ON=C(N)c2ccccc2Cl)cc1	/	/	-21.9%	/	/	1.0%
COCCCN(CC(=O)Nc1ccc(F)cc1)S(=O)(=O)c1cccs1	/	/	/	/	/	2.7%
Cc1ccc(C)c(OCc2cc(C(=O)NC3CCN(Cc4ccccc4)CC3)no2)c1	0.3%	22.6	5.2%	8.9%	29.2*	8.6%
COc1ccc(NC(=O)N2CCC3(CC2)CCN(S(C)(=O)=O)CC3)cc1	-1.5%	/	/	/	/	-4.1%
OCCCCNCc1ccc(OCc2ccccc2Cl)cc1	0.4%	25.5	13.2%	-1.5%	24.7*	-2.3%
COC(=O)C1=C(C(=O)OC)[C@@H]2N(C)c3ccccc3[C@@]23C[C@@H](C(=O)OC)N(S(=O)(=O)c2c(C)noc2C)C3=N1	2.5%[12.9 µM]	/	/	1.5%[11.5 µM]	/	/
O=C(Nc1ccc(Cl)cc1)c1cnn2c1NC(c1ccccc1)=CC2c1ccccc1 (configuration not stated)	/	/	-2.0%	/	/	0.2%
Cc1ccc(C2=N/C(=C\N(C)C)C(=O)O2)cc1	-1.0%	74.9*	-8.8%	-5.4%	39.8*	-0.8%
SMILES	Giardia FBPA inh	Shiga toxin inh	Sm TGR block	LmPK inhibitor	Cycloheximide cs	Tb PYK inh
COc1ccccc1N1Cc2ccc(OC)c(OC)c2C1=O	3.3%	19.6	1.6%	-1.3%	6.9	-5.8%
O=C(Cn1c(=O)n(-c2ccccc2Cl)c(=O)c2sc3ccccc3c21)N1CCCC1	/	/	-8.0%	/	/	4.0%
Cc1ccc(-n2c(O)c(C=Nc3ccccc3N)c(=O)[nH]c2=O)cc1C	23.4%	67.2*	?	-6.5%	45.6*	-2.1%
O=C(COc1ncnc2scc(-c3ccc(Cl)cc3)c12)NCc1ccco1	-2.5%	53.0*	-28.8%	2.8%	27.0	-2.4%
O=c1cc(/C=C/c2ccccc2)oc2ccccc12	-4.2%	107.2*	-10.4%	-24.0%	46.8*	-2.1%
O=C(COC(=O)c1cncc(Br)c1)NCc1ccco1	-22.0%	9.6	25.1µM*	6.2%	12.1	5.6%
C=CCOC(=O)c1sc(NC(=O)c2ccc(OC)cc2)nc1C	0.7%	36.9	0.3%[57.1 µM]	-12.6%	15.7*	-2.4%
CS(=O)(=O)N1CCC[C@@]2(CCN(Cc3ccccc3)C2)C1	0.6%	/	/	/	/	0.8%
CCCN1CCC(=O)N([C@H](CSc2ccc(C)cc2)CC(C)C)CC1	1.3%	61.7*	39.8µM*	5.5%	70.7*	-3.5%
COCC(C)n1c(C)cc(C(=O)CSc2ccc(NC(C)=O)cc2)c1C (configuration not stated)	4.6%	52.5*	-23.3%	-0.1%	25.6*	-3.0%
CCN(CC)c1nc(C)nc2c1cnn2CCc1ccccc1	-3.8%	172.7*	33.9%	5.7%	49.2*	0.8%
CCN1CCCC1CNC(=O)c1cc([N+](=O)[O-])c(N(C)C)cc1OC (configuration not stated)	-9.8%	4.6	-8.3%	-2.1%	-2.7	2.6%
Cc1ccccc1NC(=S)NNC(=O)c1cccnc1	-3.6%	3.1	-6.5%	17.8µM*	-2.5	4.47µM*
COc1ccc(C(C)=O)cc1COC(=O)C(CO)NS(=O)(=O)c1ccc(Br)cc1 (configuration not stated)	3.7%	-15.9	12.6µM*	-0.5%	1.0	3.6%
COc1cccc(Cn2c(=O)c(-c3cccc(F)c3)nc3cncnc32)c1	-1.6%	/	/	/	/	2.3%
O=C(Nc1ccc(S(=O)(=O)N2CCCCC2c2cccnc2)cc1)c1ccc(Br)cc1 (configuration not stated)	/	/	8.7%	/	/	-0.9%
N#Cc1ccccc1CSc1nnc(-c2ccc(Br)cc2)o1	/	/	2.9%	/	/	6.1%
COc1cccc(NC(=O)c2ccccc2C(F)(F)F)c1	-6.6%	13.3	/	-4.0%	6.9	5.8%
CN(C)c1cccc(C(=O)NNC(=S)NC2CCCC2)c1	8.7%	34.5	0.9%	6.0%	18.2*	10.2%
CCN(CC)C(=O)C1=C(C)N(CCCOC)C(=O)C(CC(=O)NCc2cccs2)C1 (configuration not stated)	/	/	/	/	/	4.0%
CCOC(=O)c1sc(NC(=S)NC(=O)c2ccc(OC)cc2)nc1C	?	8.5	0.0%	-0.1%	9.7	-6.0%
CCCc1nnc(NC(=O)C(CC)Sc2nnc3c4ccccc4n(C)c3n2)s1 (configuration not stated)	/	/	-6.5%	/	/	-2.7%
CCc1cccc2c3c([nH]c12)[C@@](CC)(CC(=O)O)OCC3	17.4%[21.7 µM]	/	/	/	/	3.0%
Cc1ccccc1OCC(=O)N/N=C/c1c(C)nn(-c2ccccc2)c1Cl	3.8%	-1.7	1.8%	4.8%	-2.6	2.2%
CCn1c2ccccc2c2nnc(N3CCN(c4cccc(Cl)c4)CC3)nc21	/	/	-2.2%	/	/	1.9%
